# Data reported in paper PMC5540273 (PLoS ONE, 2017).
# Assays:
# MRCKB = test system: T1, MRCKB
# T1 construct: gene CDC42BPB
# NIK = test system: T2, NIK
# T2 construct: gene MAP3K14
# NIM1 = test system: T3, NIM1
# T3 construct: gene MGC42105
# OSR1 = test system: T4, OSR1
# T4 construct: gene OXSR1
# 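Further: kd values determined as follow-up on hits from a single-replicate KINOMEscan panel screen.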
compound,measurement,setting,value
C[C@@H]1CCN(C(=O)CO)C[C@@H]1N(C)c1ncnc2[nH]ccc12,Kd,MRCKB,> 10 µM
same,Kd,NLK,> 10 µM
O=C(Nc1n[nH]c2nc(-c3ccco3)c(Br)cc12)c1ccc(CN2CCCC2)cc1.O=C(O)[C@H](O)[C@@H](O)C(=O)O [SB-742352],Kd,MYLK2,0.12 µM
same,Kd,MYLK,1.3 µM
Nc1nc(-c2cccnc2)c(-c2ccnc3ccccc23)s1 [GW684083],Kd,MYLK4,0.49 µM
CN1c2ccc(-c3ccc(C(=O)NCCO)cc3)cc2-c2[nH]ncc2S1(=O)=O,Kd,MYLK,0.48 µM
COC(=O)c1c(-c2ccccc2)c2cc(Cl)ccc2c(=O)n1Cc1ccc(S(C)(=O)=O)cc1,Kd,NEK2,> 10 µM
CNc1nccc(-c2c(-c3ccc(F)cc3)ncn2CCCN2CCOCC2)n1 [SB-222516],Kd,NEK5,> 10 µM
same,Kd,PAK2,> 10 µM
CS(=O)(=O)CCNCc1ccc(-c2ccc3ncnc(Nc4ccc(OCc5ccccc5)c(Cl)c4)c3c2)o1.Cl [GW574783],Kd,NIK,> 10 µM
CC(=O)Nc1n[nH]c2ncc(-c3ccccc3)cc12 [SB-548492],Kd,NIM1,> 10 µM
CNc1nccc(-c2c(-c3ccc(F)cc3)ncn2C2CCN(C)CC2)n1 [SB-222903],Kd,NLK,0.13 µM
CCCc1ccc(S(=O)(=O)NC2CCN(c3ccnc(Nc4ccc(OC)cc4)n3)C2)cc1 (centres unmarked) [GSK1379737],Kd,OSR1,> 10 µM
same,Kd,PAK3,> 10 µM
Oc1ccc2ncnc(Nc3ccc(OCc4ccccc4)cc3)c2c1 [GI262866],Kd,PAK3,> 10 µM
c1ccc(-c2ccc3c(-c4ccnc(Nc5ccc6c(c5)OCCO6)n4)cnn3n2)cc1 [GW818941],Kd,PAK6,> 10 µM
Cc1ccc(C)c(NC(=O)NCCNc2ccnc(Nc3ccc(F)cc3)n2)c1 [GSK1379878],Kd,PAK6,> 10 µM
Cl.Cn1ccc(-c2cccc(Nc3ccnc4cc(-c5nccs5)ccc34)c2)n1 [GW525701],Kd,PAK7,> 10 µM
CSc1nn2c(=O)cc(N3CCOCC3)nc2n1Cc1cccc(Cl)c1Cl [GSK2347225],Kd,PIK3C2B,0.36 µM
same,Kd,PIK3CB,0.0008 µM
CC(C)(C)c1ccc(-n2cnc3c(N)ncnc32)cc1 [SKF-97263],Kd,PIK3C2B,8.3 µM
same,Kd,PIK3CA,> 10 µM
O=c1cc(N2CCOCC2)nc2n(Cc3cccc(Cl)c3)ccn12 [GSK2296823],Kd,PIK3CB,0.015 µM
